A short description of test [1]: NCI Yeast Anticancer Drug Screen. Data for the rad50 strain (AID 155).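 Note: 0% = growth of vehicle-only cultures of the same strain.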 As to conditions: S. cerevisiae rad50 strain growth inhibition, stronger effect = higher value. The method, boiled down:
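Growth of the mutant yeast was measured after compound exposure and referenced to vehicle-treated cultures.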

Test [2] can be described thus: NCI Yeast Anticancer Drug Screen. Data for the mec2-1 strain (AID 157). The conditions noted are these: S. cerevisiae mec2-1 strain, stronger effect = higher value. A digest of the protocol:
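Mutant yeast (mec2-1) grown with compound; growth inhibition relative to vehicle control reported.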

The nature of test [3]: NCI Yeast Anticancer Drug Screen. Data for the sgs1 mgt1 strain (AID 161).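 Note: 0% = growth of cultures given vehicle only.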 The conditions noted are these: S. cerevisiae sgs1 mgt1 strain, stronger effect = higher value. The method, boiled down:
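This yeast growth screen uses a strain with defined DNA-repair lesions; compound-treated growth is compared with vehicle-treated growth.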

Test [4] in a line: NCI Yeast Anticancer Drug Screen. Data for the cln2 rad14 strain (AID 165).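 Note: 0% = growth equal to vehicle treated cultures.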 The conditions noted are these: S. cerevisiae cln2 rad14 strain, stronger effect = higher value. A digest of the protocol:
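Readout is yeast growth inhibition versus vehicle-treated controls, using a strain with cln2 and rad14 alterations exposed to compound.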

The nature of test [5]: NCI Yeast Anticancer Drug Screen. Data for the bub3 strain (AID 167). As to conditions: S. cerevisiae bub3 mutant strain, stronger effect = higher value. The method, boiled down: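 Whole-cell yeast assay. The mutant strain was incubated with compounds, and growth inhibition was determined by comparison with vehicle-treated cells.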
Test [6] is described as follows: NCI Yeast Anticancer Drug Screen. Data for the mlh1 rad18 strain (AID 175). As to conditions: S. cerevisiae mlh1 rad18 strain growth inhibition, stronger effect = higher value. A digest of the protocol: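 Genetically defined yeast (DNA repair-deficient) exposed to compounds; growth inhibition determined relative to vehicle.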
The mark [7] stands for this setting: at 5.0 µM (retest, dose inferred, filed as 0.5).
Where [8] appears, read: at 50.0 µM (retest, dose inferred, filed as 5.0).

Values joined by “and” are separate entries in the source; they are usually repeats but may differ in a detail not shown here. Equal values may be shown once. This is part of a sample that, as a whole, favours compounds with a hit. Of some 79,000 tested, about 15% had one in any assay. Where a structure was tested more than once in an assay, its records may differ in their call. Active and inactive are the calls of the source. Cut-off read from the data, not from the text of the source: active = growth inhibition above about 70%; inactive = the rest. Where a SMILES comes first, the peptide text is derived from it.

Turning to `CC(C)C(NC(=O)C(N)CCC(=O)O)C(=O)O` (stereo not drawn) (H-Glu-Val-OH; configuration not given here), the growth inhibition in test [1] (setting [7]) was -3% (inactive); in test [1] (setting [8]) it was 2% (inactive); in test [1] (at 50.0 µM), 15.7% (inactive); in test [2] (setting [7]) it was -1% (inactive); in test [2] (setting [8]), 5% (inactive); in test [2] (at 50.0 µM) it was 2.15% (inactive). Also, the growth inhibition was 0% (inactive) in test [3] (setting [7]); 1% (inactive) in test [3] (setting [8]); -9.35% (inactive) in test [3] (at 50.0 µM); 5% (inactive) in test [4] (setting [7]); 7% (inactive) in test [4] (setting [8]); 45% (inactive) in test [4] (at 50.0 µM). For the same molecule, the growth inhibition is -1% (inactive) in test [5] (setting [7]); 0% (inactive) in test [5] (setting [8]); -8.25% (inactive) in test [5] (at 50.0 µM); -3% (inactive) in test [6] (setting [7]); 4% (inactive) in test [6] (setting [8]); 9.95% (inactive) in test [6] (at 50.0 µM).
Regarding `CCc1nc(N)nc(N)c1-c1ccc(Cl)c(N=[N+]=[N-])c1`, the growth inhibition in test [1] (setting [7]) was 41% (inactive); in test [1] (setting [8]), 40% (inactive); in test [1] (at 50.0 µM) it was 6.65% (inactive) and 71.2% (active); in test [2] (setting [7]), 18% (inactive); in test [2] (setting [8]) it was 21% (inactive); in test [2] (at 50.0 µM) it was -15.3% (inactive) and 65.5% (inactive). The growth inhibition in test [3] (setting [7]) was 56% (inactive); in test [3] (setting [8]), 54% (inactive); in test [3] (at 50.0 µM), -0.8% (inactive) and 61.6% (inactive); in test [4] (setting [7]), 18% (inactive); in test [4] (setting [8]) it was 28% (inactive); in test [4] (at 50.0 µM), -6.55% (inactive) and 62.5% (inactive). The growth inhibition in test [5] (setting [7]) is 30% (inactive); in test [5] (setting [8]), 26% (inactive); in test [5] (at 50.0 µM), 6.35% (inactive) and 54.5% (inactive); in test [6] (setting [7]), 65% (inactive); in test [6] (setting [8]) it was 62% (inactive); in test [6] (at 50.0 µM), -1.7% (inactive) and 27.7% (inactive).
On to `CC(NC(=O)C(N)Cc1ccccc1)C(=O)NC1C(CO)OC(n2cnc3c(N)ncnc32)C1O` (centres undefined), for which the growth inhibition in test [1] (setting [7]) is 0% (inactive); in test [1] (setting [8]) it was -1% (inactive); in test [1] (at 50.0 µM), 32.2% (inactive); in test [2] (setting [7]), 2% (inactive); in test [2] (setting [8]), 17% (inactive); in test [2] (at 50.0 µM), 76.9% (active). Also, the growth inhibition in test [3] (setting [7]) was -5% (inactive); in test [3] (setting [8]), -20% (inactive); in test [3] (at 50.0 µM), 3.5% (inactive); in test [4] (setting [7]), 0% (inactive); in test [4] (setting [8]), -6% (inactive); in test [4] (at 50.0 µM), 97.7% (active). Also, the growth inhibition in test [5] (setting [7]) is -3% (inactive); in test [5] (setting [8]), -4% (inactive); in test [5] (at 50.0 µM), 96.5% (active); in test [6] (setting [7]) it was 12% (inactive); in test [6] (setting [8]), 32% (inactive); in test [6] (at 50.0 µM), 69.5% (inactive).
For `C=CCOC(=O)c1ccc(C(=O)OCC=C)cc1`, the growth inhibition in test [1] (setting [7]) was -5% (inactive); in test [1] (setting [8]), -77% (inactive); in test [1] (at 50.0 µM), 50.6% (inactive); in test [2] (setting [7]), -11% (inactive); in test [2] (setting [8]) it was -32% (inactive); in test [2] (at 50.0 µM), 52.2% (inactive). Moreover, the growth inhibition in test [3] (setting [7]) was -1% (inactive); in test [3] (setting [8]) it was -13% (inactive); in test [3] (at 50.0 µM), 78.5% (active); in test [4] (setting [7]), 4% (inactive); in test [4] (setting [8]) it was -26% (inactive); in test [4] (at 50.0 µM), 39.4% (inactive). Moreover, the growth inhibition was 6% (inactive) in test [5] (setting [7]); -53% (inactive) in test [5] (setting [8]); 44.8% (inactive) in test [5] (at 50.0 µM); 0% (inactive) in test [6] (setting [7]); -41% (inactive) in test [6] (setting [8]); 64.3% (inactive) in test [6] (at 50.0 µM).
`C=C1C(=O)C23OC2C1CCC(=O)C1(C)CC[C@H](OC(C)=O)C(C)(C)[C@H]1CC3=O` (some centres undefined): the growth inhibition was 96% (active) in test [1] (setting [7]); -2% (inactive) in test [1] (setting [8]); 99.2% (active) in test [1] (at 50.0 µM); 98% (active) in test [2] (setting [7]); 1% (inactive) in test [2] (setting [8]); 99.5% (active) in test [2] (at 50.0 µM). Moreover, the growth inhibition is 98% (active) in test [3] (setting [7]); 0% (inactive) in test [3] (setting [8]); 99.5% (active) in test [3] (at 50.0 µM); 95% (active) in test [4] (setting [7]); -1% (inactive) in test [4] (setting [8]); 99% (active) in test [4] (at 50.0 µM). Also, the growth inhibition in test [5] (setting [7]) was 98% (active); in test [5] (setting [8]), -1% (inactive); in test [5] (at 50.0 µM), 99% (active); in test [6] (setting [7]) it was 98% (active); in test [6] (setting [8]), -1% (inactive); in test [6] (at 50.0 µM) it was 99.2% (active).
For the molecule `NC(C/[N+]([O-])=N/O)C(=O)O` (centres undefined), the growth inhibition in test [1] (setting [7]) was 18% (inactive); in test [1] (setting [8]), 21% (inactive); in test [1] (at 50.0 µM), 40.7% (inactive) and 47.2% (inactive) and 57.1% (inactive); in test [2] (setting [7]), 10% (inactive); in test [2] (setting [8]) it was 13% (inactive); in test [2] (at 50.0 µM), 11.1% (inactive) and 22.1% (inactive) and 33.5% (inactive). The growth inhibition in test [3] (setting [7]) was 46% (inactive); in test [3] (setting [8]), 51% (inactive); in test [3] (at 50.0 µM), 36.2% (inactive) and 39.5% (inactive) and 48.1% (inactive); in test [4] (setting [7]), 37% (inactive); in test [4] (setting [8]), -28% (inactive); in test [4] (at 50.0 µM), 5.75% (inactive) and 1.45% (inactive) and 18.8% (inactive). In addition, the growth inhibition in test [5] (setting [7]) was 46% (inactive); in test [5] (setting [8]), 4% (inactive); in test [5] (at 50.0 µM), -0.3% (inactive) and 17.1% (inactive) and 21.9% (inactive); in test [6] (setting [7]) it was 25% (inactive); in test [6] (setting [8]), 38% (inactive); in test [6] (at 50.0 µM) it was 31.9% (inactive) and 35.6% (inactive) and 46.6% (inactive).
On to `O=C(NNC(=O)c1ccccc1O)c1ccccc1O`, for which the growth inhibition was 4% (inactive) in test [1] (setting [7]); 14% (inactive) in test [1] (setting [8]); 56.1% (inactive) in test [1] (at 50.0 µM); 2% (inactive) in test [2] (setting [7]); 34% (inactive) in test [2] (setting [8]); 37.3% (inactive) in test [2] (at 50.0 µM). Further, the growth inhibition in test [3] (setting [7]) was 8% (inactive); in test [3] (setting [8]), 32% (inactive); in test [3] (at 50.0 µM) it was 61% (inactive); in test [4] (setting [7]), -4% (inactive); in test [4] (setting [8]), -2% (inactive); in test [4] (at 50.0 µM) it was 35.9% (inactive). Besides, the growth inhibition in test [5] (setting [7]) was 2% (inactive); in test [5] (setting [8]) it was 19% (inactive); in test [5] (at 50.0 µM), 74.2% (active); in test [6] (setting [7]), 5% (inactive); in test [6] (setting [8]) it was 33% (inactive); in test [6] (at 50.0 µM) it was 49.8% (inactive).
As for `CN(C)CCC(=O)c1cccc([N+](=O)[O-])c1`, the growth inhibition in test [1] (setting [7]) was 10% (inactive); in test [1] (setting [8]), 85% (active); in test [1] (at 50.0 µM), 39.3% (inactive) and 83.9% (active); in test [2] (setting [7]), 13% (inactive); in test [2] (setting [8]), 87% (active); in test [2] (at 50.0 µM), 4.1% (inactive) and 88.5% (active). The growth inhibition in test [3] (setting [7]) was 12% (inactive); in test [3] (setting [8]), 89% (active); in test [3] (at 50.0 µM), 11.4% (inactive) and 96% (active); in test [4] (setting [7]), 7% (inactive); in test [4] (setting [8]) it was 71% (active); in test [4] (at 50.0 µM) it was 31.4% (inactive) and 34.9% (inactive). Further, the growth inhibition in test [5] (setting [7]) is 2% (inactive); in test [5] (setting [8]), 92% (active); in test [5] (at 50.0 µM) it was 14.5% (inactive) and 90.2% (active); in test [6] (setting [7]), 11% (inactive); in test [6] (setting [8]), 96% (active); in test [6] (at 50.0 µM), 33.4% (inactive) and 96.8% (active).
